Test results published in PubChem BioAssay (NCATS).
Values joined by “and” are separate entries in the source; they are usually repeats but may differ in a detail not shown here. Identical values can stand only once. Inconclusive results are not listed. A call without a number means that no potency is given here. Active and inactive are the calls of the source. Unless noted, calls follow the shape of the dose curve; as a rule, active = well fitted curve in either direction with a large enough effect (not every such curve was filed as active); inconclusive = small, poorly fitted or top-dose-only effect, or another doubt; inactive = flat fitted curve, though single readings scatter.

Key:
[1] = AP1 Signaling Pathway (AID 357);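 also: ME-180 reporter cells stimulated with EGF at its EC50 level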
Summary of the method: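 Read-out was the 460nm/530nm emission ratio (excitation 405nm) after CCF4 loading for 2.5 hours at room temperature. Cells carried an AP-1-driven beta-lactamase reporter, were stimulated with EC50 EGF plus compound for 5 hours, and AC50 values came from titrations.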

[2] = Stat Signaling Pathway (AID 446);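 also: ME-180 cervical cancer cells given 40 pM IL-6 alongside compound; SIE-controlled beta-lactamase reporter measured as 460/530 nm FRET emission ratio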
Summary of the method: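 Reporter line: ME-180 cervical carcinoma, SIE-beta-lactamase. Treatment: compound with 40 pM IL-6, 5 hrs, 37 C, in low-serum OPTI-MEM with 10 mM HEPES pH 7.3. Detection: 460/530 nm fluorescence.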

[3] = target: Glucocorticoid receptor (Homo sapiens) (UniProt P04150); assay: GR-GFP Redistribution (AID 450;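 active = compounds whose dose series gives a full or clear partial fitted curve of increased nuclear translocation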; also: potency is read from the fitted curve at half-maximal effect); conditions: U2OS GR-GFP nuclear translocation, laser cytometry, 2 h
[4] = target: Mitogen-activated protein kinase 10 (Mus musculus) (UniProt Q61831); assay: JNK3 AlphaScreen Assay (AID 530);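 also: kinase came from lysate of stimulated human HepG2 cells; signal reports phosphorylation of biotinylated GST-cJun 1-79 at Ser73 with 10 µM ATP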
Summary of the method: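 Pre-activated (IL-1β/TNFα) JNK3 in HepG2 lysates phosphorylates biotin-GST-cJun(1-79), 10 uM ATP; anti-phospho-cJun(Ser73) AlphaScreen read at room temperature, pH 7.6 Tris buffer. Compounds pre-incubated 15 min as titrations.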

[5] = target: 3',5'-cyclic-AMP phosphodiesterase 4B (Homo sapiens) (UniProt Q07343); assay: qHTS Assay for Inhibitors of PDE-IV (AID 607; active = well fitted activation curve with a large enough effect in the main read-out, with a control signal flat, not every such curve was filed as active)
Summary of the method: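 Cell-based read-out of cAMP via a modified cyclic nucleotide-gated channel and membrane potential dye (535/590 nm) in HEK293 cells expressing PDE4 endogenously. Compounds tested up to 22.9 uM final; 100 uM RO 20-1724 reference.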

[6] = qHTS Assay for Lipid Storage Modulators (AID 1519; calls by dose curve); conditions: Drosophila S3 cells, BODIPY lipid droplet/cell ratio, laser cytometry, cells loaded with oleic acid
Summary of the method: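 Cells seeded at 5,000 per well were treated with compounds over a concentration series and loaded with oleic acid (400 uM, as added). Lipid droplet fluorescence (488 nm excitation, 500-530 nm channel) was read by laser-scanning cytometry and normalized to 20 uM Triacsin C.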

[7] = target: Ubiquitin carboxyl-terminal hydrolase 1 (Homo sapiens) (UniProt O94782); assay: Inhibitors of USP1/UAF1: Pilot qHTS (AID 504865; active = well fitted curve in the direction sought with a large enough effect; an effect the other way counts as inactive or inconclusive; also: nearly all actives have a fitted effect of over 35% in size; also: potency is read from the fitted curve at half-maximal effect;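 as to activity change, negative = inhibition: rhodamine fluorescence freed from ubiquitin-rhodamine substrate followed over time; top concentration of the series differs between compounds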)
Summary of the method: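 Deubiquitinase activity followed as kinetic rhodamine fluorescence release from 150 nM Ub-Rho. 1 nM USP1/UAF1 with compound, after 15 min room-temperature preincubation, in HEPES pH 7.8 buffer containing TCEP, EDTA, BSA and Tween-20.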

[8] = target: Luciferin 4-monooxygenase (Photinus pyralis) (UniProt P08659); assay: Biochemical firefly luciferase enzyme assay for NPC (AID 624030; active = well fitted curve in the direction sought with a large enough effect; an effect the other way counts as inactive or inconclusive;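 also: purified P. pyralis luciferase at 10 nM with luciferin and ATP substrate; nearly all actives have a fitted effect of over 70% in size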)
Summary of the method: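 Purified P. pyralis luciferase at 10 nM in 50 mM Tris Acetate (final), luminescence read within 5 minutes of enzyme addition to compounds. Activity normalised to PTC124 versus DMSO; concentration-response curves classed by r2, magnitude and activity.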

[9] = target: Cytochrome P450 3A4 (Homo sapiens) (UniProt P08684); assay: qHTS Assay for Inhibitors and Substrates of Cytochrome P450 3A4 (AID 884; active = well fitted curve in the direction sought with a large enough effect; an effect the other way counts as inactive or inconclusive; also: nearly all actives have a fitted effect of over 50% in size)
Summary of the method: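 20 nM human CYP3A4 with 25 uM Luciferin-PPXE (at KM) in 200 mM KPO4, preincubated 10 min with compound; NADPH regeneration started a 60 min RT reaction. Luciferin detected by luminescence, normalized to 57 uM ketoconazole as full inhibition.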

[10] = target: Glucocorticoid receptor (Homo sapiens) (UniProt P04150); assay: GR-EFC Redistribution (AID 451; calls by dose curve; also: potency is read from the fitted curve at half-maximal effect); conditions: CHO-K1 GR-EFC translocation, beta-gal luminescence, 2 h
Summary of the method: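 CHO-K1 cells expressing nuclear EA and GR-ED fragments of b-gal; compounds titrated up to 46 uM final, 2 h at 37 C. GR nuclear translocation read as complemented b-gal luminescence after 1 h RT detection.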

[11] = target: Cytochrome P450 3A4 (Homo sapiens) (UniProt P08684); assay: qHTS Assay for Activators of Cytochrome P450 3A4 (AID 885; active = well fitted curve in the direction sought with a large enough effect; an effect the other way counts as inactive or inconclusive; also: nearly all actives have a fitted effect of over 65% in size)
Summary of the method: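 Signal was normalized against complete inhibition by 57 uM ketoconazole. The reaction used 20nM CYP3A4 with 25uM Luciferin-PPXE, 10-min compound preincubation and a 60-min NADPH-supported step at RT.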

[12] = target: ATP-dependent 6-phosphofructokinase (Trypanosoma brucei brucei) (UniProt O15648); assay: qHTS Assay to Find Inhibitors of T. brucei phosphofructokinase: hit validation (AID 492961; active = well fitted curve in the direction sought with a large enough effect; an effect the other way counts as inactive or inconclusive;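 also: luminescence reports ADP formed as PFK phosphorylates fructose-6-phosphate with ATP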)
Summary of the method: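 Compounds titrated; %activity normalized to 0x and 1x enzyme controls, curve-fitted. Readout: ADP-Glo luminescence after 45 min room-temperature reaction of 1.25 nM PFK, 0.1 mM ATP, 0.5 mM F6P, pH 8.0.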

[13] = qHTS profiling for inhibitors of Plasmodium falciparum proliferation (AID 504749; active = well fitted curve in the direction sought with a large enough effect; an effect the other way counts as inactive or inconclusive; also: nearly all actives have a fitted effect of over 60% in size); conditions: P. falciparum in erythrocytes, SYBR Green DNA, 72 h, at 28.7 µM (top of the series)
Summary of the method: (§1)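 P. falciparum-infected erythrocytes (0.3% parasitemia, 2.5% hematocrit) incubated with compound 72 h at 37 C, 5% CO2. Parasite DNA detected by SYBR Green after lysis, overnight at room temperature; normalised to 0.29 uM artemisinin and DMSO.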

CP192 = assay: as above; conditions: P. falciparum in erythrocytes, SYBR Green DNA, 72 h; series mostly up to 28.7 µM
Summary of the method: as §1

CP211 = assay: as above; conditions: P. falciparum in erythrocytes, SYBR Green DNA, 72 h; series mostly up to 28.7 µM
Summary of the method: as §1

CP286 = assay: as above; conditions: P. falciparum in erythrocytes, SYBR Green DNA, 72 h; series mostly up to 28.7 µM
Summary of the method: as §1

P94_40 = assay: as above; conditions: P. falciparum in erythrocytes, SYBR Green DNA, 72 h; series mostly up to 28.7 µM
Summary of the method: as §1

[14] = measured here: cell count channel max response
[15] = measured here: lipid channel max response

Sequence of Ubiquitin carboxyl-terminal hydrolase 1 (Homo sapiens) (O94782 whole entry, looked up): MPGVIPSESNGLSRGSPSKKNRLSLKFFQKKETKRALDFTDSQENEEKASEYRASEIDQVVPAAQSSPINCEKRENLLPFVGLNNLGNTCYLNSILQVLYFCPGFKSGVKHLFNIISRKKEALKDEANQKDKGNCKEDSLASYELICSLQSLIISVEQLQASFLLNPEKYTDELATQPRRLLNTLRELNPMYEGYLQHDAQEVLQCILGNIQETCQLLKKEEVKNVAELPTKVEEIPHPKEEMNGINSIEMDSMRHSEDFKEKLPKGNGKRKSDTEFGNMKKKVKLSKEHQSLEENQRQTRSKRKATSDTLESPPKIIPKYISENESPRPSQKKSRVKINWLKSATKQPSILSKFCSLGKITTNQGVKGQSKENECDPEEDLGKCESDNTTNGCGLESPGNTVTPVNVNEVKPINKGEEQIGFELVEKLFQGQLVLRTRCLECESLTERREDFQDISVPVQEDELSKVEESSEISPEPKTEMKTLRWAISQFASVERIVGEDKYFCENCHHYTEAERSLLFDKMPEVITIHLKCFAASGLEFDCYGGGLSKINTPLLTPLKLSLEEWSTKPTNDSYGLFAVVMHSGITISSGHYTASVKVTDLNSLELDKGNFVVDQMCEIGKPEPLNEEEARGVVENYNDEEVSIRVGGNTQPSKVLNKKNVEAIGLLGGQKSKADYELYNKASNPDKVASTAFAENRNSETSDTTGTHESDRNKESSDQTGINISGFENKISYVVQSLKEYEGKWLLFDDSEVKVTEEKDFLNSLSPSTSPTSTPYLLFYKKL
Sequence of Glucocorticoid receptor (Homo sapiens) (P04150 whole entry, looked up, the tested form may be a part): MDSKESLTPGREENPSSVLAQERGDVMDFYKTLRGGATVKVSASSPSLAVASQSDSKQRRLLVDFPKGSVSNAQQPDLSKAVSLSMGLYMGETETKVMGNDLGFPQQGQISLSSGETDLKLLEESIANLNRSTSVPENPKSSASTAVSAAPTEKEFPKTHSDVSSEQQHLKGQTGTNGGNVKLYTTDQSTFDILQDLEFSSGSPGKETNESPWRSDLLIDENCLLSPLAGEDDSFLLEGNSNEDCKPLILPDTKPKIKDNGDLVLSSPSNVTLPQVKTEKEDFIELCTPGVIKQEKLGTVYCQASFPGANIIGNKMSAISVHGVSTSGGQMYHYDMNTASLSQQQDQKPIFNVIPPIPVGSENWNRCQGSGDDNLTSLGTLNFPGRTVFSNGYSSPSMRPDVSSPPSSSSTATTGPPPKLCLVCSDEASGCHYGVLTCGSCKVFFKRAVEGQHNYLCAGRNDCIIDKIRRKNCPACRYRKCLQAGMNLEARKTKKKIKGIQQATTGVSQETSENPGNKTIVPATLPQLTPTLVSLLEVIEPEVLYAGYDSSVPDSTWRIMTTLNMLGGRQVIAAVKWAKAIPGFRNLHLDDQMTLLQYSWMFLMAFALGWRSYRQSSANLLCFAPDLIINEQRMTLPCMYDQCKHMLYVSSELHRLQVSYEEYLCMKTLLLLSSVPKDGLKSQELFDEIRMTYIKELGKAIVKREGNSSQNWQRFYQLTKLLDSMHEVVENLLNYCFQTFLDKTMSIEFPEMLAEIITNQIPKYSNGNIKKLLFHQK
Sequence of Cytochrome P450 3A4 (Homo sapiens) (P08684 whole entry, looked up): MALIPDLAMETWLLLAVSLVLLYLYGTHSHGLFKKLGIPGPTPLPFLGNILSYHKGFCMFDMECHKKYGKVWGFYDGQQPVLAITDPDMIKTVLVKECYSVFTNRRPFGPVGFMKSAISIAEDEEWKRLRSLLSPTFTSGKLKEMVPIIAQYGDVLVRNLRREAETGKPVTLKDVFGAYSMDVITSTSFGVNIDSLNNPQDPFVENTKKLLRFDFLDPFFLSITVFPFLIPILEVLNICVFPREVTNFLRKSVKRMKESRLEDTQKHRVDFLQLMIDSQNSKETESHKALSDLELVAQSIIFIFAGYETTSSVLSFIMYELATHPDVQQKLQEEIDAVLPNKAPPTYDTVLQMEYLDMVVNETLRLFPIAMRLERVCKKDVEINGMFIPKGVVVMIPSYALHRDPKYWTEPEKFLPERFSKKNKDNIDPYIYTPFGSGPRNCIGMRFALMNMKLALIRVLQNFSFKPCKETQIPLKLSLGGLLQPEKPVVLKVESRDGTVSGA
Sequence of 3',5'-cyclic-AMP phosphodiesterase 4B (Homo sapiens) (Q07343 whole entry, looked up): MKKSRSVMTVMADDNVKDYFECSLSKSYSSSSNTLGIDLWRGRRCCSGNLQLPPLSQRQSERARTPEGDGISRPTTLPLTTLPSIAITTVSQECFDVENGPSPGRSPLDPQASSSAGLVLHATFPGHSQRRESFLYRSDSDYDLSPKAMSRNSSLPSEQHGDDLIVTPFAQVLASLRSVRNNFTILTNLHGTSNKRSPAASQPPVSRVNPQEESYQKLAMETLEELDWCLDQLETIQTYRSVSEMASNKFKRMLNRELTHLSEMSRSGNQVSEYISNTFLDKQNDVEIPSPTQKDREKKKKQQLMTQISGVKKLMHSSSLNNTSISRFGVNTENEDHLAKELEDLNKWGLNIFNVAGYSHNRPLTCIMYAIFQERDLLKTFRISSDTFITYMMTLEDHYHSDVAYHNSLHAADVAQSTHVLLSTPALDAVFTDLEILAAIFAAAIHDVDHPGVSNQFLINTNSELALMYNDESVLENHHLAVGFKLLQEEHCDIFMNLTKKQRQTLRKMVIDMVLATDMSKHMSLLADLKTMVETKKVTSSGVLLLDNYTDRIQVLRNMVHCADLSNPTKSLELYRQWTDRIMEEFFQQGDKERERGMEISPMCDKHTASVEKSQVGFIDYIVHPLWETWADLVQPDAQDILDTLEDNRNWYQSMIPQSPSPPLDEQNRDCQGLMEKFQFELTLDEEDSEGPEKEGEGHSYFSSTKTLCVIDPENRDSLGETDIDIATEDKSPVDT
Sequence of Luciferin 4-monooxygenase (Photinus pyralis) (P08659 whole entry, looked up): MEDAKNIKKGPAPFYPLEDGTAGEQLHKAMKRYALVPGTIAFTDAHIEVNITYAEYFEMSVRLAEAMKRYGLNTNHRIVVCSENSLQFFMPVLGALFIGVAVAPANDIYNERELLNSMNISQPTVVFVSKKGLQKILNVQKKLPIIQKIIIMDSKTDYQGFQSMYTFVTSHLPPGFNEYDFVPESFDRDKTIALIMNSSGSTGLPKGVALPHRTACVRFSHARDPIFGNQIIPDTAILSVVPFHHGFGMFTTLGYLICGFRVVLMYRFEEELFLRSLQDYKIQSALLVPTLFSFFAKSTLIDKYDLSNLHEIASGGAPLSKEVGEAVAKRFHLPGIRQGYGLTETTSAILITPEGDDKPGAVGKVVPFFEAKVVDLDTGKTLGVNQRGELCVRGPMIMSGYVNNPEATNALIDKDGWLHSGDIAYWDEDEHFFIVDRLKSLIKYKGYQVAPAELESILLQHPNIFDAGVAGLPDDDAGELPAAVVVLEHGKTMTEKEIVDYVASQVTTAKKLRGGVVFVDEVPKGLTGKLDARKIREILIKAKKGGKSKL
Sequence of ATP-dependent 6-phosphofructokinase (Trypanosoma brucei brucei) (O15648 whole entry, looked up): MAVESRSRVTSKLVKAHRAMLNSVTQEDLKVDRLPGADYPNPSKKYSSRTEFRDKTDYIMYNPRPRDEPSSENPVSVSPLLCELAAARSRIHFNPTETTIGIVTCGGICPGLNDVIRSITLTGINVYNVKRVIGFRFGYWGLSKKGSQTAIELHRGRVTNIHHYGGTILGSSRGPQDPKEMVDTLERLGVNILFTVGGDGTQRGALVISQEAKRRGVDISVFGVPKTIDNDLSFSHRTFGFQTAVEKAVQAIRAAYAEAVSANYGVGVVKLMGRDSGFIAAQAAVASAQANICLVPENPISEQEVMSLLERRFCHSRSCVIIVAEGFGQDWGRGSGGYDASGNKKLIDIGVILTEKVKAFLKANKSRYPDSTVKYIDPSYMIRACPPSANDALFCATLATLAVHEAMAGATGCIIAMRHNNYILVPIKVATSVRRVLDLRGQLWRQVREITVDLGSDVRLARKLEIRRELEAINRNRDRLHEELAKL

CC(=O)N[C@@H]1CCSC1=O
outcome [1]: inactive | outcome [2]: inactive | Potency [3]: > 20.6 µM (inactive) | outcome [4]: inactive | Potency [5]: inactive | activity change, negative = inhibition ([6]; at 25.7 µM (top of the series)): 1.07% (inactive) | max response [6, 14]: -9.82% | max response [6, 15]: -4.81% | Potency [7]: inactive | Potency [8]: inactive

O=C1C=C2C=C[C@H]3C[C@@]2(O1)[C@H]1CCCCN31
outcome [2]: inactive | Potency [3]: > 20.6 µM (inactive) and > 46 µM (inactive) | outcome [4]: inactive | Potency [5]: inactive | activity change, negative = inhibition ([6]; at 25.7 µM (top of the series)): -1.11% (inactive) | max response [6, 14]: -16.7% | max response [6, 15]: -17.3%

C[N+]1=Cc2cc3c(cc2CC1)OCO3
Potency [3]: > 46 µM (inactive) | outcome [4]: inactive | Potency [5]: inactive | Potency [9]: inactive | activity change, negative = inhibition ([6]; at 57.5 µM (top of the series)): 4.74% (inactive) | max response [6, 14]: 15.4% | max response [6, 15]: 22.1%

CC[C@@]1(c2ccc(N)cc2)CCC(=O)NC1=O
outcome [1]: inactive | outcome [2]: inactive | Potency [3]: > 46 µM (inactive) and > 20.6 µM (inactive) | Potency [10]: > 46 µM (inactive) and > 20.6 µM (inactive) | outcome [4]: inactive | Potency [5]: inactive | Potency [11]: inactive | activity change, negative = inhibition ([6]; at 25.7 µM (top of the series)): 0.179% (inactive) | max response [6, 14]: -3.22% | max response [6, 15]: -2.21% | Potency [12]: inactive | Potency [7]: inactive | Potency [8]: inactive | activity, negative = inhibition ([13]; parasite line A): 3.34% (inactive) | activity, negative = inhibition ([13]; parasite line B): 3.27% (inactive) | Potency (CP192): inactive | Potency (CP211): inactive | Potency (CP286): inactive | Potency (P94_40): inactive

CN1C[C@H](CO)C=C2c3cccc4[nH]cc(c34)C[C@@H]21
outcome [1]: inactive | outcome [2]: inactive | Potency [3]: > 20.6 µM (inactive) | Potency [10]: > 20.6 µM (inactive) | outcome [4]: inactive | Potency [5]: inactive | Potency [11]: inactive | activity change, negative = inhibition ([6]; at 25.7 µM (top of the series)): 0.712% (inactive) | max response [6, 14]: -6.66% | max response [6, 15]: -5.9% | Potency [7]: 31.6 µM (active)

C[C@@]12CC[C@H]3[C@@H](CC[C@]4(O)C[C@H](O)CC[C@@]34C=O)[C@]1(O)CC[C@@H]2C1=CC(=O)OC1
outcome [2]: inactive | Potency [3]: > 20.6 µM (inactive) | Potency [10]: > 20.6 µM (inactive) | outcome [4]: inactive | activity change, negative = inhibition ([6]; at 25.7 µM (top of the series)): -0.542% (inactive) | max response [6, 14]: 6.59% | max response [6, 15]: 6.37% | Potency [7]: inactive

CN1[C@@H]2CCC[C@H]1CC(=O)C2
outcome [1]: inactive | outcome [2]: inactive | Potency [3]: > 20.6 µM (inactive) | Potency [10]: > 20.6 µM (inactive) | outcome [4]: inactive | Potency [5]: inactive | activity change, negative = inhibition ([6]; at 25.7 µM (top of the series)): -2.47% (inactive) | max response [6, 14]: -0.588% | max response [6, 15]: -3.94% | Potency [7]: inactive

C[C@@]12CC[C@H](O)C[C@@H]1CC[C@H]1[C@@H]2C[C@@H](O)[C@]2(C)[C@@H](C3=CC(=O)OC3)CC[C@]12O
outcome [2]: inactive | Potency [3]: > 20.6 µM (inactive) | Potency [10]: > 20.6 µM (inactive) | outcome [4]: inactive | activity change, negative = inhibition ([6]; at 25.7 µM (top of the series)): -4.23% (inactive) | max response [6, 14]: -5.31% | max response [6, 15]: -9.41% | Potency [7]: inactive
